From PubChem BioAssay (NCI)
Compounds without any hit were thinned out: in the full panel of roughly 79,000, 15% have a hit. Calls of active or inactive are those of the source. No stated cut-off is given here; in the data, active means growth inhibition above about 70%; inactive means the rest.

Experiments:
[1] = NCI Yeast Anticancer Drug Screen. Data for the rad50 strain (AID 155);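 further: 0% = growth of vehicle-only cultures of the same strain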; conditions: S. cerevisiae rad50 strain growth inhibition; at 50.0 µM; active compounds read high
Method in brief: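 Growth of the mutant yeast was measured after compound exposure and referenced to vehicle-treated cultures.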

[2] = NCI Yeast Anticancer Drug Screen. Data for the mec2-1 strain (AID 157); conditions: S. cerevisiae mec2-1 strain, at 50.0 µM, active compounds read high
Method in brief: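 Test agents were screened against the mec2-1 yeast strain, with defined DNA repair or cell cycle alteration. Growth was scored as inhibition against vehicle-only controls.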

[3] = NCI Yeast Anticancer Drug Screen. Data for the sgs1 mgt1 strain (AID 161);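 further: 0% = growth of cultures given vehicle only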; conditions: S. cerevisiae sgs1 mgt1 strain, at 50.0 µM, active compounds read high
Method in brief: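 Mutant yeast exposed to compound; growth scored against vehicle-only wells.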

[4] = NCI Yeast Anticancer Drug Screen. Data for the cln2 rad14 strain (AID 165);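 further: 0% = growth equal to vehicle treated cultures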; conditions: S. cerevisiae cln2 rad14 strain, at 50.0 µM, active compounds read high
Method in brief: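 Growth of compound-exposed yeast (cln2 rad14 genotype) measured and expressed as inhibition relative to vehicle.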

[5] = NCI Yeast Anticancer Drug Screen. Data for the bub3 strain (AID 167); conditions: S. cerevisiae bub3 mutant strain, at 50.0 µM, active compounds read high
Method in brief: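 Whole-cell yeast assay. The mutant strain was incubated with compounds, and growth inhibition was determined by comparison with vehicle-treated cells.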

[6] = NCI Yeast Anticancer Drug Screen. Data for the mlh1 rad18 strain (AID 175); conditions: S. cerevisiae mlh1 rad18 strain growth inhibition; at 50.0 µM; active compounds read high
Method in brief: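 In this whole-cell yeast screen, a strain with altered DNA damage repair is challenged with compound, and its growth is measured against matched vehicle-treated controls.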

Measured: growth inhibition

C[CH2][Sn]([CH2]C)([n]1c2ccccc2c2c(C)c3cnccc3c(C)c21)[n]1c2ccccc2c2c(C)c3cnccc3c(C)c21
active: [1] 72.2% | [6] 71.3%
inactive: [2] 14.7% | [3] 25.5% | [4] 44.5% | [5] 25.6%

CCCOc1cc2c(cc1C(C)c1ccc(OC)cc1)OCO2 (stereo unspecified)
inactive: [1] 9.8% | [2] -4.35% | [3] 15.8% | [4] -1.9% | [5] -14.4% | [6] -53%

Cc1c(C(=O)CC(=O)C(=O)Nc2cc(Cl)ccc2Cl)[n+](=O)c2ccccc2n1[O-]
inactive: [1] -7.35% | [2] 1.9% | [3] -40.2% | [4] 16.2% | [5] 1.1% | [6] 1.65%

Cc1ccc(S(=O)(=O)OCC(C)(C)CC#N)cc1
inactive: [1] 10.9% | [2] 30.6% | [3] 35.9% | [4] 16.9% | [5] 46.4% | [6] 23.9%

Cc1c(Cc2ccccc2)c(N2CCOCC2)n2c(nc3ccccc32)c1C#N
inactive: [1] 4.75% | [2] 5.25% | [3] 0.65% | [4] -4.55% | [5] -2.8% | [6] 5.65%

CCCCCCCCCCCCCCCCCCNC1=C(C)C(=O)C(NCCCCCCCCCCCCCCCCCC)=C(OCC)C1=O
inactive: [1] 2.7% | [2] -2.95% | [3] -0.85% | [4] -10.8% | [5] -1.2% | [6] -9.5%

CC(C)(C)Nc1ccc([N+](=O)[O-])cc1[N+](=O)[O-]
inactive: [1] 26.4% | [2] -21.9% | [3] 6.6% | [4] 7.95% | [5] 25.2% | [6] -10.7%

O=C(/C=C\c1ccccc1)C(C(=O)/C=C/c1ccccc1)C(=O)c1ccccc1 (stereo unspecified)
inactive: [1] -1.5% | [2] -3.05% | [3] 3.15% | [4] 14.9% | [5] -1.25% | [6] 32.8%

COc1ccc(C(O)C(c2ccc(OCc3ccccc3)cc2)c2ccc(OCc3ccccc3)cc2)cc1 (stereo unspecified)
inactive: [1] 1.05% | [2] -27.9% | [3] -5.15% | [4] -4.25% | [5] -29.2% | [6] -22.4%

CCCCCCNC(=O)/C(=C\c1ccc(Cl)cc1Cl)NC(=O)c1ccccc1
inactive: [1] -3.7% | [2] -17.8% | [3] -9.75% | [4] 33.1% | [5] -16.5% | [6] -9.6%

COc1ccc2[nH]cc(C(=O)C(=O)NC34CC5CC(CC(C5)C3)C4)c2c1
inactive: [1] 12.7% | [2] 6% | [3] -5.2% | [4] -1.7% | [5] 16.2% | [6] -22.5%

O=[N+]([O-])c1ccc2c(c1)Cc1cccc([N+](=O)[O-])c1-2
inactive: [1] 2% | [2] -2.1% | [3] 0.25% | [4] -21.9% | [5] -5.9% | [6] 9.5%

CC1=CC(C)(C)Nc2ccccc21
inactive: [1] -0.25% | [2] -5.6% | [3] -8.95% | [4] -3.95% | [5] 6.95% | [6] 8.45%

CN(C)c1ccc(/C=c2/sc3nc(=O)c(-c4ccccc4NC(=O)C(F)(F)F)nn3c2=O)cc1
inactive: [1] 3.95% | [2] 2.65% | [3] -5.95% | [4] -12.1% | [5] -20.4% | [6] -5.15%

O=C(NCCCl)Nc1ccc2c(c1)CCC2
inactive: [1] 1.55% | [2] 3.3% | [3] 1.55% | [4] -10.8% | [5] 10.8% | [6] 6.7%

CN(C)CC(c1ccccc1)C(O)(c1ccccc1)c1ccccc1 (stereo unspecified)
inactive: [1] -5.65% | [2] -2.75% | [3] -1% | [4] -45.9% | [5] -18% | [6] 3.05%

CCOc1ccc(C(C)(C)c2cc3c(cc2OC)OCO3)cc1
inactive: [1] -16.2% | [2] -27.8% | [3] -39.9% | [4] -24.8% | [5] -21.9% | [6] -6.45%

COc1ccc(C(=C(I)c2ccccc2)c2ccc(OC)cc2)cc1
inactive: [1] -31.6% | [2] -26.4% | [3] -11.4% | [4] -15.9% | [5] -25.4% | [6] -18.9%

CN1CCc2nc(N)nc(-c3nc(N)nc4c3CN(C)CC4)c2C1
inactive: [1] -3.15% | [2] -12.2% | [3] -11.4% | [4] -17.1% | [5] -37.1% | [6] -1.8%

O=[N+]([O-])c1ccc2c(ccn2C2OCC(O)C(O)C2O)c1 (stereo unspecified)
inactive: [1] 5.7% | [2] 13.6% | [3] 8.7% | [4] -3.55% | [5] 18.1% | [6] -2.7%

CCOC(=O)c1c(C)c(=O)cnc2c(C#N)cnn12
inactive: [1] -4.55% | [2] -6.75% | [3] -6.8% | [4] -33.2% | [5] -1.4% | [6] -8.35%

CN(C)c1ccc(C=Nc2cc(S(=O)(=O)O)cc3cc(S(=O)(=O)O)cc(O)c23)cc1
inactive: [1] -22.9% | [2] -9.7% | [3] -14.7% | [4] 31.6% | [5] 12.4% | [6] 8.85%

CN1C(=O)C(CCCN=C(N)N)NC1=S (stereo unspecified)
inactive: [1] -13.7% | [2] -2.4% | [3] -6.65% | [4] -12.2% | [5] -2.45% | [6] -13.6%

CCCC(C)C(=O)OCCCc1ccccc1 (stereo unspecified)
inactive: [1] 7.55% | [2] -5.2% | [3] 2.9% | [4] -20.1% | [5] 18.8% | [6] 3.8%

O=C1c2ccccc2C(=O)c2nc3ccc(Cl)cc3cc21
inactive: [1] -12.3% | [2] -18.4% | [3] 1.35% | [4] 21.3% | [5] -12.5% | [6] -10.8%

CC(C)OC(=O)Oc1ccccc1Cl
inactive: [1] -18.5% | [2] -21.1% | [3] -13.6% | [4] -6.9% | [5] -3.35% | [6] -22.4%

C1=C(c2ccccc2)N(c2ccccc2)N=C(c2ccccc2)C1
inactive: [1] 0.85% | [2] -19.7% | [3] 6% | [4] -10.4% | [5] -1.65% | [6] 18.6%

CC(C)C(C(=O)O)N1C(=O)c2ccccc2C1=O (stereo unspecified)
inactive: [1] -16.2% | [2] -1.5% | [3] -12.2% | [4] -31.6% | [5] -16.1% | [6] -4.15%

O=C(NC(Nc1ccc(F)c(Cl)c1)(C(F)(F)F)C(F)(F)F)OCc1ccccc1
inactive: [1] -1.35% | [2] -1.05% | [3] -23.1% | [4] 3.1% | [5] -5.5% | [6] 24.3%

ClC(Cl)C1OCCOCCO1
inactive: [1] -16.1% | [2] -9.65% | [3] -9.9% | [4] -57.8% | [5] -0.35% | [6] -5.8%

NC(=O)C1CCCC1
inactive: [1] -3.3% | [2] 2.1% | [3] -5.25% | [4] 14.1% | [5] 23.4% | [6] -5.05%

CCOc1ccc(/C=C2\C=Nc3ccccc32)cc1
inactive: [1] -3.75% | [2] -10.8% | [3] 3.2% | [4] 6.7% | [5] 16.1% | [6] -5.4%

C=CCN(CC=C)c1nc(N)c2ccc(Cl)cc2n1
inactive: [1] -8% | [2] -8% | [3] -6.65% | [4] -52.4% | [5] -10.8% | [6] -6.45%

CCOC(=O)CC1(O)C(=O)N(Cc2ccccc2)c2ccccc21 (stereo unspecified)
inactive: [1] 15.6% | [2] -0.15% | [3] 7.55% | [4] 0.4% | [5] 19.8% | [6] -15.1%

CN1CCN(CCSC(=O)C(O)(c2ccccc2)C2CCCC2)CC1 (stereo unspecified)
inactive: [1] 17.1% | [2] 16.6% | [3] 7.35% | [4] -17.2% | [5] 4.6% | [6] 24.8%

COc1ccc(C(=O)O[C@H]2[C@@H]3C=CO[C@@H](OC4OC(CO)C(O)C(O)C4O)[C@@H]3[C@@]3(CO)O[C@@H]23)cc1O (stereo partly specified)
inactive: [1] 31.9% | [2] 23.9% | [3] -3.4% | [4] 11.7% | [5] 34.3% | [6] 38.6%

CC(=O)OC(C(=O)Nc1ncccn1)c1ccccc1 (stereo unspecified)
inactive: [1] -4.7% | [2] -2.8% | [3] -5.65% | [4] 11.4% | [5] 4.5% | [6] -10.9%

C=CCCCCCCCCC(=O)NCCCN1CCOCC1
active: [1] 77.5% | [2] 76.1% | [3] 93.5% | [4] 83.6% | [5] 85% | [6] 94.7%

O=C(Nc1ccc(Br)cn1)c1sc2ccccc2c1Cl
inactive: [1] 8.2% | [2] -9.7% | [3] 26.6% | [4] 19.4% | [5] 16.4% | [6] 14.2%

CCN(CC)S(=O)(=O)c1ccc(N)cc1
inactive: [1] 26.1% | [2] 2.15% | [3] 25.4% | [4] -13.9% | [5] -2.2% | [6] 8.4%

Cc1nc2ccccc2c(=O)o1
inactive: [1] -12.2% | [2] 7.05% | [3] 9.85% | [4] 15.1% | [5] -5.65% | [6] -21%
